Assay in all cases: NCI-60 one-dose screen, 48 h (100 = growth as untreated, 0 = no growth, -100 = all killed)
Holding throughout (details): 10 µM

The subject of experiment [1] is SK-MEL-2 melanoma.
Experiment [2] concerns EKVX NSCLC.
The test system of experiment [3] is SN12C renal.
The subject of experiment [4] is UO-31 renal.
In experiment [5] the test system is TK-10 renal.
Experiment [6] has as its system ACHN renal.
Experiment [7] has as its system CAKI-1 renal.
The test system of experiment [8] is A498 renal.
Experiment [9] deals with MOLT-4 leukemia.
Experiment [10] relates to SR leukemia.
Experiment [11] relates to RPMI-8226 leukemia.
Experiment [12] deals with OVCAR-8 ovarian.
The subject of experiment [13] is OVCAR-5 ovarian.
Experiment [14] deals with SK-OV-3 ovarian.
The subject of experiment [15] is IGROV1 ovarian.
Experiment [16] deals with OVCAR-3 ovarian.
Experiment [17] has as its system HS 578T breast.
Experiment [18] relates to NCI/ADR-RES ovarian.
Experiment [19] relates to OVCAR-4 ovarian.

SMILES strings stand for the structures. Compounds without any hit were thinned out: in the full panel of roughly 83,000, 20% have a hit.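 How to read the values: 0–100, growth inhibition (40 = 60% inhibited); 0, no net growth; -100 to 0, cell death (-40 = 40% of starting cells died; -100 = all dead).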 Values without a mark were called inactive. Active and inactive are the calls of the source. The calls were made as follows: active = growth percent below 10; inactive = the rest.

Take `O=C(CCn1cnc2c(cc(-c3ccccc3)n2-c2ccccc2)c1=O)Nc1ccc(F)cc1`: the growth in experiment [1] is 84.5%; in experiment [2], 80.8%; in experiment [3], 73.6%; in experiment [4], 75%; in experiment [5], 92.8%; in experiment [6], 55.7%. For the same compound, the growth in experiment [7] is 97.1%; in [8], 63.8%; in experiment [9], 85.5%; in [10], 72.3%; in [11], 79.3%; in experiment [12] it was 54%. Further, the growth in experiment [13] was 85.8%; in [14] it was 64.6%; in [15] it was 81.3%; in [16] it was 76.7%; in experiment [17] it was 63.1%; in [18] it was 55.1%.

Turning to `COc1cc(C(=O)/C(C)=C/c2c[nH]c3ccccc23)cc(OC)c1OC`, the growth in experiment [1] is 28.7%; in experiment [2], 33.5%; in experiment [3], 26.3%; in [4] it was 48.8%; in experiment [5], 62.3%; in experiment [6] it was 28.1%. Also, the growth was 34.1% in experiment [7]; 24.8% in experiment [8]; 17.5% in [9]; 17.1% in [10]; 49.9% in experiment [11]; 20.3% in experiment [12]. Moreover, the growth in experiment [13] is 53.3%; in experiment [19], 50.1%; in [14] it was 29.9%; in experiment [15], 18.8%; in [16] it was -8.19% (active); in experiment [17] it was 44.9%. The growth in [18] is 5.38% (active).

Take `COc1ccc(-c2cc(-c3ccccc3)nc(SCCCC(=O)NO)n2)cc1`: the growth was -7.04% (active) in [1]; -23.3% (active) in experiment [2]; -8.2% (active) in [3]; -52% (active) in [4]; 6.16% (active) in experiment [5]; -17.8% (active) in [6]. The growth was -16.4% (active) in experiment [7]; -44.3% (active) in [8]; 4.82% (active) in experiment [9]; 12.3% in experiment [10]; 6.59% (active) in experiment [12]; 17% in experiment [13]. The growth in experiment [19] is 13.5%; in experiment [14], -20.5% (active); in experiment [15], -32.6% (active); in [16], -22.8% (active); in experiment [17] it was 13.8%; in experiment [18], -40.5% (active).

`O=C(CN1CCN(C(=O)c2ccccc2)CC1)Nc1ccccc1SCc1ccccc1`: the growth is 66.8% in experiment [1]; 72.3% in experiment [2]; 77.9% in experiment [3]; 52.2% in experiment [4]; 82.2% in experiment [5]; 80.8% in [6]. Moreover, the growth is 71.8% in [7]; 86.6% in experiment [8]; 74.1% in experiment [9]; 71% in experiment [10]; 68.3% in [11]; 87.3% in experiment [12]. Moreover, the growth is 96.4% in [13]; 77.2% in [19]; 89.5% in experiment [14]; 84.2% in experiment [15]; 91.5% in experiment [16]; 83.9% in [17]. Besides, in experiment [18], the growth is 78.4%.

In the case of `Oc1ccc(-c2[nH]c3ccccc3c2-c2nc3ccccc3o2)cc1`, the growth was 66.9% in [1]; 83% in experiment [2]; 84.2% in experiment [3]; 40.9% in [4]; 84.8% in experiment [5]; 51.6% in [6]. Moreover, the growth in experiment [7] is 64%; in [8], 81.4%; in [9], 58.9%; in experiment [10], 14.8%; in experiment [11] it was 86.6%; in [12], 91.9%. Also, the growth in experiment [13] is 80.6%; in [14], 72.9%; in experiment [15], 52.6%; in [16], 74.1%; in [17], 81.4%; in [18], 32.5%.

Regarding `Cc1ccc(S(=O)(=O)N/N=C2\CCCc3ccccc32)cc1`, the growth in experiment [1] is 103%; in experiment [2], 93.6%; in experiment [3], 112%; in [4], 88.1%; in experiment [5], 119%; in experiment [6] it was 94.9%. The growth is 89.8% in experiment [7]; 91.8% in experiment [8]; 101% in [9]; 110% in experiment [10]; 94.3% in experiment [11]; 95.2% in [12]. For the same compound, the growth is 90% in experiment [13]; 95.8% in experiment [19]; 111% in experiment [14]; 113% in experiment [15]; 113% in [16]; 95% in experiment [17]. For the same compound, the growth in experiment [18] is 96.7%.

Consider `CNC(=O)c1cc(Oc2ccc3c(c2)sc2nc(-c4ccc(NC(=O)Nc5ccc(Cl)c(C(F)(F)F)c5)cc4)cn23)ccn1`, for which the growth in experiment [1] is 75.4%; in [2] it was 77.3%; in experiment [3], 87.3%; in experiment [4] it was 73.9%; in [5] it was 81%; in experiment [6] it was 82.8%. The growth is 80.6% in [7]; 83% in [8]; 64.2% in experiment [9]; 55.5% in [10]; 76.1% in experiment [11]; 104% in experiment [12]. For the same compound, the growth in [13] is 93.4%; in experiment [19], 80.3%; in experiment [14] it was 93.1%; in experiment [15], 78%; in experiment [16] it was 86.9%; in experiment [17], 71.7%. In addition, in [18], the growth was 89.9%.

The values above are taken from PubChem BioAssay (NCI).
